IL1B secr inh: blocks inflammasome-driven IL-1 beta release; THP-1 LPS/ATP IL-1B secretion, AlphaLISA, 16 h; active compounds read low; activity change, % at 57.5 µM; 360,000 compounds, 4.7% hits; in the data active means activity change below about -50%; inconclusive means mostly about -30% to -49%
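Secreted IL-1B measured by AlphaLISA bead assay after 16 h compound exposure of THP-1 cells; compounds (final up to 57.5 uM) added 1 h before LPS (250 ng/mL) and ATP (1.25 mM) stimulation; lower signal means less secretion.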
DT40 TDP1 no CPT: qHTS for Inhibitors of human tyrosyl-DNA phosphodiesterase 1 (TDP1): qHTS in cells in absence of CPT; DT40 Tdp1-/- hTDP1 cells, no CPT, ATP luminescence, 48 h; Potency, µM (titrated, usually from 46.2 µM), for inactives: at the top dose activity change, negative = growth inhibition, usual class: inhibitors; 420,000 compounds, 15% hits; AID 686978, 2013; further: potency means the concentration at half of the fitted maximal effect; nearly all actives have a fitted effect of over 55% in size
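Cells were dispensed at 400 per well, compounds added by pin tool, plates incubated ≥48 hr at 37 °C, then CellTiter-Glo added for 30 min at room temperature before luminescence reading. Line: DT40 Tdp1-/- complemented with hTDP1; camptothecin omitted.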
TDP1 cell CPT: growth inhibition of DT40 Tdp1-/-;hTDP1 cells with camptothecin (screen for TDP1 inhibitors); chicken DT40 Tdp1-/-;hTDP1 cells + 20 nM CPT, ATP luminescence, 48 h; Potency, µM (titrated, usually from 46.2 µM), inactives show at the highest dose activity change, negative = growth inhibition, actives largely listed as inhibitors; 420,000 compounds, 12% hits; AID 686979; further: potency means the concentration at half of the fitted maximal effect; nearly all actives have a fitted effect of over 55% in size
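Cell growth measured by CellTiter-Glo luminescence after a minimum 48 h, 37 C compound exposure with 20 nM CPT in Tdp1-knockout DT40 cells stably expressing hTDP1, seeded 400/well; qHTS titration format.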
ELG1 DNA repair: inhibitors of ELG1-dependent DNA repair in HEK293T cells; HEK293T ELG1-luciferase reporter, luminescence, 16 h; DNA damage induced by 5-fluorouridine; Potency, µM (doses to about 46.1 µM), inactives show at the top dose activity change, negative = inhibition, actives largely listed as inhibitors; 330,000 compounds, 2.3% hits; further: potency means the concentration at half of the fitted maximal effect; nearly all actives have a fitted effect of over 55% in size
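HEK293T cells expressing luciferase-tagged ELG1 (2,000/well) received 5-Fluorouridine plus compound or DMSO for 16 hr at 37 °C. Luciferase was read by ONE-Glo luminescence after 30 min at room temperature.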
HT1080NT lethal: kills 2HG-producing HT-1080-NT fibrosarcoma cells; 360,000 compounds, 1.6% hits; AID 686970; HT-1080-NT fibrosarcoma viability, CellTiter-Glo ATP luminescence, 48 h; Potency, µM (titrated, usually from 46.1 µM), for inactives: top-dose activity, negative = less viability, hits mostly cytotoxic;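 further: NT is the 2HG producing partner of a matched IDH1 knockdown line; potency means the concentration at half of the fitted maximal effect; 0% = DMSO-treated cells and -100% = media-only wells without cells; nearly all actives have a fitted effect of over 55% in size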
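HT-1080-NT fibrosarcoma cells (2HG-overproducing), 750 cells/well in RPMI with 5% FBS, dosed after 2 h and incubated 48 h at 37C. CellTiter-Glo luminescence normalized to DMSO and no-cell wells; concentration-response curves fitted and classed.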
HT1080 IDH1KD tx: HT-1080 IDH1 knockdown cell toxicity (counter line); Potency, µM (titrated, usually from 46.1 µM), for inactives: at the top dose activity, negative = toxicity, hits mostly cytotoxic; 360,000 compounds, 2% hits; HT-1080 IDH1 knockdown viability, ATP luminescence, 48 h;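 further: potency means the concentration at half of the fitted maximal effect; 0% = DMSO wells and -100% = cell-free medium wells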
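HT-1080-IDH1KD cells (IDH1 knocked down), 750/well in RPMI with 5% FBS, treated with compound 48 h at 37 degrees C. Viability by CellTiter-Glo luminescence, normalised to DMSO and no-cell wells; concentration-response curves classed.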
Numbers without * were called inactive; ? = inconclusive; / = not tested or not shown; ! = a repeat was not active; [ ] = another dose, or the depositor's remark. Shown are actives, neighbours in structure and some others; about 19% of the full set was active somewhere. Unless noted, the call rests on the fitted dose curve; in most records, active means well fitted curve in the direction sought with a large enough effect; inconclusive means small, poorly fitted or top-dose-only effect, or another doubt; inactive means no such curve, though single readings can be large; an effect the other way counts as inactive or inconclusive. Unless noted, on the % scale 0 is the no-effect control and ±100 the full control effect.

SMILES	IL1B secr inh	DT40 TDP1 no CPT	TDP1 cell CPT	ELG1 DNA repair	HT1080NT lethal	HT1080 IDH1KD tx
CCCCNc1ncnc2[nH]ncc12	4	-22%	?	/	-1%	-7%
CC(=O)c1ccc(NC(=O)C2CCCC2)cc1	-13	2%	7%	?	1%	-1%
O=C(c1cc(COc2ccc3ncccc3c2)on1)N1CCC(O)CC1	11	8.2µM*	16µM*	?	-2%	-2%
O=c1n(Cc2ccc(Cl)cc2)c2sc3c(c2c2ncnn12)CCCC3	-20	15µM*	?	?	0%	3%
COc1cc2nc(=S)n3[nH]c(COc4ccccc4C)nc3c2cc1OC	7	5.8µM*	1.2µM*	?	6%	-5%
Cc1nc2ccccc2c(=O)n1-c1ccc(F)c(NS(=O)(=O)c2ccccc2F)c1	-6	-10%	1%	9%	11%	13%
COc1cc(NC(=O)C2CC(c3cccc(OC)c3OC)=NO2)cc(OC)c1OC (configuration not stated)	-18	16µM*	14µM*	12µM*	?	?
CN1CCN(C(=S)c2cn(CCOc3ccccc3F)c3ccccc23)CC1	-17	18µM*	?	?	-20%	-26%
COc1cc(CNC(=O)c2ccc3c(c2)c(C)c(C)n3Cc2cccc(C)c2)cc(OC)c1OC	/	8.2µM*	18µM*	/	/	/
CNCc1cc(Br)c(OCC(=O)Nc2ccccc2OC)c(OC)c1	-62*	?	-3%	5%	?	?
Cc1ccccc1NC(=O)c1ccc(F)c(S(=O)(=O)N(C)C2CCCCC2)c1	/	?	-48%	/	/	/
O=C(NCC(=O)N(c1ccc(F)cc1)C(C(=O)NC1CCCC1)c1cccnc1)c1cccs1 (configuration not stated)	17	-16%	24%	-8%	9%	26%
Cc1ccc(NC(=O)COc2ccccc2C(N)=O)cc1S(=O)(=O)N1CCCCCC1	-55*	3.7µM*	4.1µM*	?	-13%	-22%
CC(C)Sc1nc2c(c(=O)[nH]c(=O)n2C)n1Cc1ccc(Cl)cc1	-7	26µM*	?	-14%	-23%	-20%
CC(=O)Nc1nc2ccccc2n1CCN1CCOCC1	-5	-3%	4%	2%	-5%[9.24 µM]	9%
O=c1c(N2CCN(c3cccc(C(F)(F)F)c3)CC2)csc2ccccc12	/	26µM*	21µM*	/	/	/
COc1ccccc1N1CCN(c2cc(C)nc3c(-c4ccc(Cl)cc4)c(C)nn23)CC1	/	-4%	20%	/	/	/
O=C(OCC(=O)N1CCC(Cc2ccccc2)CC1)c1cc(Br)ccc1O	23	?	-26%	?	9%	12%
COc1cc(C2c3cc4c(cc3OC(N3CCOCC3)C2C)OCO4)cc(OC)c1OC(C)=O (configuration not stated)	21	26µM*	?	/	?	?
CCCCc1nc(NCCNC(=O)c2ccccc2)c(C#N)c2c1CSC(C)(C)C2	-22	13µM*	23µM*	?	?	?
CC(=O)N1CCC(N(Cc2ccc(C)o2)C(=O)Nc2ccc(C)cc2)CC1	/	-18%	2%	/	/	/
COc1ccc(-c2nc3c(c(=O)n(C)c(=O)n3C)n2CC2CC(c3ccccc3)=NO2)cc1OC (configuration not stated)	-6	1.5µM*	10µM*	/	-6%	-3%
COc1cc(C(=O)NCc2nnc(SCC(=O)N3CCCC3)o2)cc(OC)c1OC	13	1%	1%	?	17%	16%
Cc1nc2ccc(NC(=O)c3cc(S(=O)(=O)N4CCOCC4)ccc3C)cc2s1	-29	23µM*	?	?	-6%	-8%
CC(C)(C)C1CCc2nc(NC(=O)Cc3cn4ccsc4n3)sc2C1 (configuration not stated)	-5	?	11%	?	?	?
SMILES	IL1B secr inh	DT40 TDP1 no CPT	TDP1 cell CPT	ELG1 DNA repair	HT1080NT lethal	HT1080 IDH1KD tx
CN(C)S(=O)(=O)c1ccc(C(=O)OCC(=O)N2CC3(C)CC2CC(C)(C)C3)cc1 (configuration not stated)	13	-9%	?	10%	10%	6%
COc1ccc(S(=O)(=O)N2CCCCC2)cc1NC(=O)C1COc2ccccc2O1 (configuration not stated)	0	23µM*	23µM*	18µM*	-9%	-13%
CC1(C)[C@@H](O)CC[C@]2(C)[C@H]3C(=O)C=C4[C@@H]5C[C@@](C)(C(=O)O)CC[C@]5(C)CC[C@@]4(C)[C@]3(C)CC[C@@H]12	9	2.4µM*!	7.5µM*!	5%	9%	0%
Cc1ccc(C(C)C)cc1NC(=O)Nc1ccc([N+](=O)[O-])cc1	-52*	3.7µM*	4.6µM*	?	-5%	-1%
COc1cc(CN2CCNC(=O)C2CC(=O)N(C)CCN2CCOCC2)cc(OC)c1 (configuration not stated)	17	2%	0%	-1%	15%	16%
CCN(CC)c1ccc(/C=N/NC(=O)c2c(Cl)cnn2C)c(O)c1	69	5.8µM*	3.7µM*	?	?	?
COc1ccc(CNC(=O)c2ccc(-c3nc(CSc4ccc(C)cc4)c(C)o3)cc2)c(OC)c1	/	?	8.2µM*	/	/	/
O=C(N/N=C/c1ccc([N+](=O)[O-])o1)c1ccc2c(c1)OCO2	-6	5.8µM*	2.3µM*	-4%	?	?
COc1ccccc1CNC(=O)c1ccccc1C(=O)NC(CC(C)C)C(=O)NCc1ccccc1OC (configuration not stated)	?	?	?	21µM*	0%	14%
Cc1nc(C)n(C(C)CNS(=O)(=O)c2ccc(Cl)cc2)n1 (configuration not stated)	0	2%	8%	5%	2%	-5%
O=C(NCc1nc2ccccc2[nH]1)C1=C[C@@H](c2ccc(C(F)(F)F)cc2)C[C@@H](OCCCCO)O1	32	?	?	/	-1%	-1%
O=C(C[n+]1cc(-c2ccc(F)cc2)n2c1CCC2)Nc1nc(-c2ccccc2)cs1	-2	?	?	25%	-15%	-30%

Source: PubChem BioAssay
